In PubChem BioAssay AID686948 (National Center for Advancing Translational Sciences (NCATS), 2013):
The source made the active and inactive calls. The call rests on the fitted dose curve; in most records, active means well fitted inhibition curve with a large enough effect; inactive means flat fitted curve, though single readings scatter.

Target: Tyrosine-protein kinase Yes (Homo sapiens) (UniProt P07947)
Assay: qHTS for small molecule inhibitors of Yes1 kinase: Confirmatory screen on the cherrypicks
Details: Recombinant Yes1, ADP-Glo luminescence, poly(E4Y) substrate
Text: The Src family of non-receptor protein tyrosine kinases contains nine members, including Yes1, Src, Fyn, Lyn, and […]. These kinases have important roles in a variety of cellular functions, such as cell proliferation, survival, and differentiation. Src, the most well characterized member of this family, has been previously identified as a proto-oncogene. […] In melanoma, it has been shown that Yes1, and not other family members, such as Src, is functionally involved in the malignant phenotype. Additionally, a recent study examining the downregulation of Yes1 by shRNA found significant effects on cell survival/growth for basal-like and Her2-positive breast cancers. […]
Two microliter of Yes1 enzyme (columns 1-2, 5-48; Millipore, Billerica, MA) are dispensed into Greiner, white solid-bottom 1536-well assay plates; columns 3 and 4 receive buffer without Yes1 as a control for maximum inhibition. […] The production of ADP is then quantified by the ADP-Glo Kit (Promega, Madison, WI). First, 2 uL of the first kit reagent is added, and the reaction is incubated for 45 minutes; then, 4 uL of the second kit reagent are added and the reaction is incubated for 30 minutes at which time the luminescence is read on a Viewlux plate reader (Perkin-Elmer, Waltham, MA). […]

Chain of Tyrosine-protein kinase Yes (Homo sapiens) (P07947 whole entry, looked up): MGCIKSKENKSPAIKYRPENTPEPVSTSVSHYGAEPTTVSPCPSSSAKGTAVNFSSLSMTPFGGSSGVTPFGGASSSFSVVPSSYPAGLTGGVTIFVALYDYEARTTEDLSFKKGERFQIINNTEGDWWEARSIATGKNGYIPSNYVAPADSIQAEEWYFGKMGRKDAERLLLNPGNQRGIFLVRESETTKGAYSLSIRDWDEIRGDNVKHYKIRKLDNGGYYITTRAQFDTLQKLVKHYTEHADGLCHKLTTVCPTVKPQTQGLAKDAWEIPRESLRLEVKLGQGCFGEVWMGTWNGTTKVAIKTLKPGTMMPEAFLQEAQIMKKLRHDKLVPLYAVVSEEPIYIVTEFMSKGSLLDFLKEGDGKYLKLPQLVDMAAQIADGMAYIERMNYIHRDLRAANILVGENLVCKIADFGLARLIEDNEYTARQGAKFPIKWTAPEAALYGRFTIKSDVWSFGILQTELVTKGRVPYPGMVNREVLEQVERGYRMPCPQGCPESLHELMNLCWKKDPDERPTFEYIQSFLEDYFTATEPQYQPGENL

Structure (SMILES): c1cc(-c2cnn3cc(-c4ccc(OCCN5CCCCC5)cc4)cnc23)ccn1
- Potency: 196 nM (active)
